# Screens (PubChem BioAssay)
# Only some compounds are listed: those with a hit (about 7.4% of all), similar ones and a draw of the others.
# KinaseGlo FLuc – blocks Kinase-Glo luciferase, a counter-screen artifact | hit rate 0.28% among 200,000 | Kinase-Glo luciferase, ATP luminescence, 8 min | Q27757 | Potency, µM (highest dose often 38.3 µM), for inactives: at the highest dose activity change, negative = inhibition, usual class: inhibitors; also: % is scaled to controls: 0 for no effect and ±100 for the full control effect; nearly all actives have a fitted effect of over 60% in size
#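 Recombinant Kinase-Glo luciferase, 10 uM ATP (linear range), luciferin; imidazole pH 7.2 / KCl / MgCl2 / Tween / BSA buffer; 8 min RT; luminescence.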
# SMN2 splice enh – SMN2 splice variant enhancement. Potency, µM (titrated, usually from 46.1 µM), for inactives: at the top dose activity change, positive = activation, most hits filed as activators. hit rate 2.8% among 210,000. HEK293 SMN2-luciferase splicing reporter, luminescence, 30-36 h; also: % of control where 0% means no effect; nearly all actives have a fitted effect of over 55% in size
#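 HEK293 cells carry an SMN2 […]–luciferase reporter in which exon 7 inclusion puts luciferase in frame. Cells were plated 10-12 h before compound addition, then incubated 30-36 h at 37C. ONE-Glo luminescence was read; sodium butyrate at 4.5 mM final served as control.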
# NPC1 prom act – NPC1 promoter activation. Huh7 NPC1 promoter luciferase reporter, 24 h. hit rate 2.4% among 320,000. Potency, µM (doses to about 9.22 µM), inactives show at the highest dose activation, actives largely listed as activators; also: % of control where 0% means no effect; nearly all actives have a fitted effect of over 60% in size
#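 Luminescence read-out of NPC1 promoter-driven luciferase in stably transfected Huh7 cells; compounds delivered in DMSO and left 24 h at 37C, 5% CO2, qHTS titration format.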
# Rab9 promoter act – Rab9 promoter activation; hit rate 2.8% among 320,000; Huh7 Rab9 promoter-luciferase reporter, luminescence, 24 h; AID 485297; Potency, µM (top dose mostly 9.22 µM), for inactives: top-dose activation, negative = inhibition, usual class: activators; also: % of control where 0% means no effect; nearly all actives have a fitted effect of over 60% in size
#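 Promoter activation is measured as luciferase luminescence in Huh7 cells stably transfected with a Rab9 promoter–luciferase construct, following 24 h compound exposure at 37 °C and 10 min reagent incubation at ambient temperature.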
# FLuc modulator – counter-screen for miR-21 project: firefly luciferase inhibitors or activators; P08659; purified FLuc, Km substrates, luminescence inhibition; Potency, µM (doses to about 57.5 µM), for inactives: top-dose activity change, negative = inhibition, actives largely listed as inhibitors; hit rate 6.9% among 360,000;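 also: plate controls were vehicle for no effect and reference inhibitor for full effect; nearly all actives have a fitted effect of over 55% in size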
# Target sequence (P08659 whole entry, looked up): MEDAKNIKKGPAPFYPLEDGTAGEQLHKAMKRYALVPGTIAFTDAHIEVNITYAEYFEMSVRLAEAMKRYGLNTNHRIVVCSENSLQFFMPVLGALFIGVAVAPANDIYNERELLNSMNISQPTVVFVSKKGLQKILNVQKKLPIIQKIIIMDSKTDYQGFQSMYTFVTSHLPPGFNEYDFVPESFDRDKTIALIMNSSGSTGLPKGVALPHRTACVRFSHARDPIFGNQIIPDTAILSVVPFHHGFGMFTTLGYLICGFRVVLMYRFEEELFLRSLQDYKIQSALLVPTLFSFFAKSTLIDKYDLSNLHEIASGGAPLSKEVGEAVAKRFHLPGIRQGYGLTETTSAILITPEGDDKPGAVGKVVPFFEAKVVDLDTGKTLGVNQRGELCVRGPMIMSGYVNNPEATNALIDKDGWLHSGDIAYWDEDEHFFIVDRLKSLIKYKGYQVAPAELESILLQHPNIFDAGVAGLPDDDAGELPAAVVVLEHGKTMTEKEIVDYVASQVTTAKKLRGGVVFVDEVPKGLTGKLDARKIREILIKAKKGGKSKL
#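 Purified P. pyralis luciferase (10nM final) with 10uM D-luciferin and 10uM ATP (Km levels) in 50mM Tris acetate pH 7.5, 10mM Mg acetate, 0.01% Tween-20, 0.05% BSA; qHTS 6-point titration, ~60 µM downward; luminescence read.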
# ELG1 genotox – induces genotoxicity in HEK293T cells with luciferase-tagged ELG1; HEK293T ELG1-luciferase reporter, luminescence, 16 h; Potency, µM (highest dose often 46 µM), for inactives: at the top dose activity change, positive = activation, actives largely listed as activators; hit rate 1.3% among 330,000; AID 504466; also: % of control where 0% means no effect; nearly all actives have a fitted effect of over 60% in size
#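 Genotoxicity was scored as increased ELG1-luciferase reporter signal, measured by ONE-Glo luminescence (30 min, room temperature). Compound or vehicle exposure of the HEK293T reporter cells lasted 16 hr at 37°C.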
# * = called active by the depositor; ? = inconclusive; . = no result shown; [ ] = another dose, or the depositor's remark. Calls follow the shape of the dose curve; as a rule, active = well fitted curve in the direction sought with a large enough effect; inconclusive = small, poorly fitted or top-dose-only effect, or another doubt; inactive = no such curve, though single readings can be large; an effect the other way counts as inactive or inconclusive. Potency is read from the fitted curve at half-maximal effect.
SMILES,KinaseGlo FLuc,SMN2 splice enh,NPC1 prom act,Rab9 promoter act,FLuc modulator,ELG1 genotox
COc1c(C)cc(Br)cc1C(=O)Nc1ccc(N2CCN(S(C)(=O)=O)CC2)cc1,-2%,0%,-5%,-1%[1.84 µM],2%,6%
O=C1c2ccccc2C(=O)C1c1ccc(Br)cc1,.,.,?,10%[1.84 µM],6µM*,?
Cc1ccc(CN2CCC(CNC(=O)c3cc4ccc5cccnc5c4[nH]3)CC2)cc1,.,.,.,.,-2%,.
Cc1cc(C(=O)NC2CCC(C)CC2)c(C)o1 (centres undefined),.,.,1.4µM*,1.8µM*,9.5µM*,5.2µM*
CCOC(=O)c1ccc(NC(=O)c2nn(C)cc2Br)cc1,-2%,24%,?,?,6.7µM*,21µM*
CCOc1c2ccoc2nc2c(OC)c(OC)ccc12,.,.,14%,21%,21µM*,?
O=C(Cc1ccc(Cl)cc1)Nc1ccc(C(=O)N2CCOCC2)cc1,0%,4%,0%,4%,-7%,-1%
CC(C#N)Sc1ccc(S(=O)(=O)N(C)C2CCCCC2)cn1 (centres undefined),.,.,1%,0%,4%,-2%
O=C(NCc1ccc2c(c1)OCO2)c1cc(-c2ccccc2Cl)on1,-2%,12%,1%,-2%,17µM*,9%
CCCN(C(=O)Cc1nc(-c2ccc(OC)cc2)no1)c1ccccc1C,.,.,.,.,-7%,.
C/C(=N\NC(=O)c1n[nH]c2c1CCC2)c1cccs1,.,.,?,?,0.6µM*,?
COc1ccc(/C=N/NC(=S)Nc2ccccc2[N+](=O)[O-])cc1O,-7%,?,22%,-2%,0.43µM*,5.2µM*
O=C(NCCN1CCOCC1)c1sc2cc(Cl)ccc2c1Cl,.,.,1%,0%,-16%,16%
Cc1[nH]c2ccccc2c1/C=N/NC(=O)c1cc(-c2ccncc2)nc2ccccc12,.,.,-25%,-6%,?,-5%
O=C(CSc1nc2ccccc2s1)c1cc2ccccc2o1,-1%,0%,.,.,17µM*,.
CCOc1ccc(NC(=O)CC2C(=O)OCCN2CC)cc1 (centres undefined),.,-17%,.,.,-5%,.
CC(N)CN (centres undefined),.,-7%,.,.,.,.
CC(C)Cc1ccc(/C=C/C(=O)N2CCOCC2)cc1,0%,13µM*,2.8µM*,2.2µM*,11µM*,?
O=C(N=Nc1c(O)[nH]c2ccc(F)cc12)c1ccc(NS(=O)(=O)c2cccs2)cc1,.,.,4%,7%,?,1%
CC(=O)Nc1ccccc1OCC(=O)c1cc(C)n(Cc2cccs2)c1C,0%,-109%,-17%,-22%,?,10µM*
Cc1ccccc1N=C1Nc2ccccc2CS1,-11%,13µM*,1.4µM*,0.63µM*,4.8µM*,?
Cc1c(NC(=O)c2cc(-n3cnnc3)ccc2Cl)cccc1-c1nc2ccccc2o1,-2%,7%,0%,-2%,3.8µM*,-1%
COc1ccc(-c2csc(NC(=O)c3ccc(S(C)(=O)=O)cc3)n2)cc1,0%,0%,21%,?,?,8%
CCc1cc2c(=O)n(-c3ccc(C)cc3)cnc2s1,-7%,3.2µM*,4µM*,2.5µM*,11µM*,?
COC(=O)c1cc(-c2ccccc2)on1,-2%,8%,-21%,1%,17µM*,2%
SMILES,KinaseGlo FLuc,SMN2 splice enh,NPC1 prom act,Rab9 promoter act,FLuc modulator,ELG1 genotox
CCc1ccc2c(Cl)c(C(=O)N/N=C/c3c[nH]c4ccccc34)sc2c1,-3%,-13%,3%,4%,19µM*,-1%
Cc1ccc(OCC(=O)N2CCc3ccccc32)cc1,-8%,14µM*,2.8µM*,3.5µM*,2.7µM*,16µM*
COC(=O)c1ccc(OC(=O)c2ccco2)cc1,-1%,1%,10%,-2%,?,2%
C#CCOc1ccc(/C=C2/C(=O)NN(c3ccc(F)cc3)C2=O)cc1OC,.,.,-4%,-4%,1.9µM*,4%
Cc1ccc(NC(=O)C(=O)NC2CCCCC2)cc1,-10%,5µM*,1.6µM*,1.1µM*,?,?
Cc1ccc(N=Nc2c(C)[nH]n(C(N)=S)c2=O)cc1,-2%,18µM*,?,3.2µM*,2.7µM*,16µM*
COc1cc(/C=C(\C#N)C(=O)N2CCCCC2)ccc1O,.,.,2%,-3%,-7%,4%
O=C(CN1CCOCC1)NCc1cc([N+](=O)[O-])ccc1O,.,.,0%,0%,-5%,1%
COc1cccc(NC(=O)c2ccccc2-c2nc(-c3ccccc3)no2)c1,-4%,-13%,0%,-1%,?,6%
C/C(=N\NC(=O)COc1ccccc1F)c1cc2ccccc2o1,2%,?,?,?,11µM*,?
CN(C(=O)CSc1nc2ccccc2c(=O)n1C)C1CCS(=O)(=O)C1 (centres undefined),.,.,.,.,.,1%
O=C(Nc1ccccc1)c1cc2ccccc2o1,13µM*,13µM*,2.8µM*,1.6µM*,1.2µM*,?
O=S(=O)(Nc1cccc(-c2ccc(N3CCCCC3)nn2)c1)c1ccc(Cl)s1,.,.,.,.,1.2µM*,.
COc1cccc(-c2ncc3ccccc3c2COC(=O)N2CCCCC2)c1,.,.,0%,-5%,-7%,-7%
Cc1ccc(S(=O)(=O)N2CCN(c3ncnc4c3cnn4-c3ccccc3)CC2)cc1,1%,-6%,-3%,5%,0%,2%
O=C(N/N=C/c1ccc(Br)o1)c1ccc2c(c1)OCCO2,-6%,11µM*,3.2µM*,3.2µM*,6µM*,?
C/C(=N\NC(=O)CN1CCN(Cc2ccc(C)cc2)CC1)c1ccncc1,0%,-5%,1%,0%,-1%,1%
CN(C)c1ccc(C(=C2C=CC(=[N+](C)C)C=C2)c2ccc(N(C)C)cc2)cc1,5µM*,-54%,.,.,.,.
COc1ccc(CNC(=O)Cc2csc3nc(-c4ccc(F)cc4)cn23)cc1,.,.,.,.,-3%,.
O=C(Nc1ccc(F)c(Cl)c1)c1cccnc1,.,.,7%,8%,2%,10%
CC(C)CSc1ncnc2c1oc1nc3c(cc12)COC(C)(C)C3,-5%,?,14%,14%,?,13%
COc1ccccc1N1CCN(C(=O)c2ccc3[nH]c(C)c(C)c3c2)CC1,.,.,-29%,-25%,2%,?
COc1ccc(CNC(=O)c2ccc(N3CCOCC3)c([N+](=O)[O-])c2)cc1,0%,-14%,-1%,5%,-4%,1%
COc1cccc(CNC(=O)Cc2ccc(NC(=O)C3=C(C)OCCS3)cc2)c1,.,.,?,3.2µM*,1.9µM*,?
